Screens deposited in PubChem BioAssay by several laboratories.
Only some compounds are listed: those with a hit (about 5% of all), similar ones and a draw of the others.
SENP8 block-1: SENP8 (human) protease inhibition. Q96LD8. recombinant SENP8, Nedd8 substrate fluorescence. inhibition, % at 20 µM. 360,000 tested, 0.64% active. AID 602440; in the data active = inhibition mostly above about 40%, no sharp cut-off; inactive = mostly below about 27%
SENP8 block-2: SENP8 protease inhibition. purified SENP8, Z-RLRGG-aminoluciferin cleavage, luminescence. inhibition, % at 10 µM. Q96LD8. AID 2540. 330,000 tested, 1.2% active; in the data active = inhibition above about 50%
AHR activator: activates the human aryl hydrocarbon receptor; AHR-responsive luciferase reporter cells, luminescence; activation, % at 5 µM; 320,000 tested, 2.5% active; in the data active = activation above about 47%
Target sequence (P35869 whole entry, looked up): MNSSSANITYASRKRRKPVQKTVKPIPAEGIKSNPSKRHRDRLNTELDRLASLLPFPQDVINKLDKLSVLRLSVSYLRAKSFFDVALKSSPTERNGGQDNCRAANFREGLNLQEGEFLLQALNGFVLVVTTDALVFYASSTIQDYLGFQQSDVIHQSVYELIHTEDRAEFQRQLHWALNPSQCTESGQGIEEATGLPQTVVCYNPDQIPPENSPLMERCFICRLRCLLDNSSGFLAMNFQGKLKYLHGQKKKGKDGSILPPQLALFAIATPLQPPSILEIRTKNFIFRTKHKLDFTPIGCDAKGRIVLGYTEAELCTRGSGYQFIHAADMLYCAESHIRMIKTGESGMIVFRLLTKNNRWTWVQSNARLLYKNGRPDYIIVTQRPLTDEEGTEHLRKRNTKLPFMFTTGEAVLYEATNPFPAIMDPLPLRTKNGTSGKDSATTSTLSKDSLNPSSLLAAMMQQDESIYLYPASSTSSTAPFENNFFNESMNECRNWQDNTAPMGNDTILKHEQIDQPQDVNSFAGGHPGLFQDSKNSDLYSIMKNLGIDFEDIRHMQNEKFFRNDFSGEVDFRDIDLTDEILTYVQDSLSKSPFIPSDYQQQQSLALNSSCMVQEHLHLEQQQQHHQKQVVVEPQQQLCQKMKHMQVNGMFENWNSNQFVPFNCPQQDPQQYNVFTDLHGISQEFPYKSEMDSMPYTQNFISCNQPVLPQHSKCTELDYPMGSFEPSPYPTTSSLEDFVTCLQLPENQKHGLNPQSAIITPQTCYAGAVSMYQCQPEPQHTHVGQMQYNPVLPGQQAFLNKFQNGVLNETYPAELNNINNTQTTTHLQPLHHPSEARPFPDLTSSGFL
EBI2 antag: blocks human EBI2 receptor beta-arrestin signaling | EBI2 beta-arrestin recruitment, luminescence, 7a,25-OHC stimulated | inhibition, % at 5 µM | 360,000 tested, 0.81% active; in the data active = inhibition above about 38%;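 also: enzyme fragment complementation signal reports receptor beta-arrestin coupling in cells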
SENP7 inh: blocks the human protease SENP7 | recombinant SENP7, Z-RLRGG-aminoluciferin luminescence, 40 min | AID 434973 | inhibition, % at 5 µM | 330,000 tested, 1.5% active | Q9BQF6;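 active = inhibition above about 50% at the single test dose, limit read from the data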
SENP6 block: blocks the human protease SENP6 | Q9GZR1 | Recombinant SENP6 catalytic domain, aminoluciferin luminescence | inhibition, % at 10 µM | 330,000 tested, 1.8% active;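 active = inhibition above about 50% at the single tested dose, limit read from the data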
EBI2 conf: EBI2 (human) antagonism, single concentration confirmation. AID 651997. 2,400 tested, 29% active. EBI2 beta-arrestin luminescence, 7a,25-OHC antagonism. shares compounds with EBI2 antag. inhibition, % at 5 µM;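 active = inhibition of at least 50%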
EBI2 agonist: counter-screen for EBI2 antagonists: EBI2 agonist activity. shares compounds with EBI2 antag. EBI2-expressing cells, agonist mode, luminescence, 60 min; 0% vehicle, 100% 7α,25-dihydroxycholesterol control. activation, % at 5 µM. 2,400 tested, under 10 active. AID 652000;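 active = activation of at least 50%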
bGal cs: counter-screen for EBI2 antagonists: E. coli beta-galactosidase inhibition; shares compounds with EBI2 antag; purified beta-galactosidase, luminescent Galacton Star, 15 min; inhibition, % at 5 µM; 2,400 tested, 1% active; AID 652176;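 active = replicate-average signal at least 3 plate SD below neutral wells, shown as high inhibition, flagging enzyme-inhibiting false positives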;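 also: higher means stronger loss of beta-gal luminescence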
Of the large screens only hits and unclear results are named; the others gave an inactive call (follow-up assays come after a bar, where shown).

COc1ccc2oc(C(=O)N3CCN(S(=O)(=O)c4c(C)c(C)cc(C)c4C)CC3)c(C)c2c1	EBI2 antag 79.9 (no result: SENP8 block-2, AHR activator, SENP7 inh, SENP6 block) | EBI2 conf 52.9 | EBI2 agonist inactive | bGal cs inactive
O=C(c1cc2ccccc2o1)N1CCN(c2cccc(Cl)c2)CC1	EBI2 antag 54 | EBI2 conf 58 | EBI2 agonist inactive | bGal cs inactive
Cc1ccc2c(=O)n3c(nc2c1)C(Cc1ccccc1)NC(=O)c1ccc(Cl)cc1-3 (stereo unspecified)	none (no result: SENP8 block-1, EBI2 antag)
CCC(=O)c1ccc(OCC(=O)N2CCN(S(=O)(=O)c3ccc(Cl)s3)CC2)cc1	none
COc1ccccc1N1CCN(C(=O)c2oc3ccc(Br)cc3c2C)CC1	EBI2 antag 75.2 | EBI2 conf inactive | EBI2 agonist inactive | bGal cs inactive
COc1ccc(C(=O)NNC(=O)CSc2nnc(-c3ccc(O)cc3)n2C)cc1	EBI2 antag 69 | EBI2 conf inactive | EBI2 agonist inactive | bGal cs inactive
O=C(CSc1ccc2c(c1)OCCO2)NCCc1ccc(Cl)cc1Cl	EBI2 antag 63 | EBI2 conf inactive | EBI2 agonist inactive | bGal cs inactive
Cc1ccc(C(=O)NCCOc2ccc(Cl)cc2)cc1	EBI2 antag 51 | EBI2 conf inactive | EBI2 agonist inactive | bGal cs inactive
Cc1cc(C)n(-c2ccc(C(=O)N3CCN(S(=O)(=O)c4ccc(OC(F)(F)F)cc4)CC3)cc2)n1	none (no result: SENP8 block-2, AHR activator, SENP7 inh, SENP6 block)
O=c1[nH]c2ccc(S(=O)(=O)Nc3ccc(Cl)cc3)cc2[nH]1	none
COc1cccc(CN2CC(C(=O)N3CCN(c4ccc(Cl)cc4)CC3)CCC2=O)c1 (stereo unspecified)	none
Cc1ccc2cccc(S(=O)(=O)N3CCCc4ccccc43)c2n1	none
O=C(COc1ccc2c3c(c(=O)oc2c1)CCC3)NCc1cccnc1	none
c1ccc(COc2cccc(-c3cc4nc(NCc5ccc6c(c5)OCO6)ccn4n3)c2)cc1	none (no result: SENP8 block-2, AHR activator, SENP7 inh, SENP6 block)
COc1cc(/C=N/OCC(=O)NC2CCCCC2)ccc1OCc1ccccc1	none
O=C(Nc1cnn(C23CC4CC(CC(C4)C2)C3)c1)c1cc(-c2ccccc2)on1	EBI2 antag 63 | EBI2 conf inactive | EBI2 agonist inactive | bGal cs inactive
C=CCn1c(SCC(=O)NNC(=O)Nc2ccc(C)cc2)nnc1-c1ccccc1	EBI2 antag 48 | EBI2 conf inactive | EBI2 agonist inactive | bGal cs inactive
O=C1NC(=O)N(Cc2ccccc2F)C1=O	none
CCN(CC)C(=O)C1CCN(C(=O)c2oc3ccc(C)cc3c2C)CC1	EBI2 antag 80 | EBI2 conf 57 | EBI2 agonist inactive | bGal cs inactive
O=C(CSc1nc2cc([N+](=O)[O-])ccc2n1-c1ccccc1)NCc1ccc2c(c1)OCO2	EBI2 antag 55 | EBI2 conf inactive | EBI2 agonist inactive | bGal cs inactive
O=C1Nc2ccccc2-n2nnnc2C1N1CCN(c2ccc(C(F)(F)F)cc2[N+](=O)[O-])CC1 (stereo unspecified)	none (no result: SENP8 block-2, AHR activator, SENP7 inh, SENP6 block)
O=C1C=C(c2cc(Cl)cc(Cl)c2)C[C@@H](c2ccc(F)cc2)C1	EBI2 antag 47.5 | EBI2 conf inactive | EBI2 agonist inactive | bGal cs inactive
CC1=NN(c2ccc(C(=O)O)c(N)c2)C(=O)C1	none
c1ccc(-c2nc(-n3nc4ccccc4n3)nc3ccccc23)cc1	none
C[C@H](NC(=O)c1ccco1)C(=O)N1CCCC1	none
CSc1ccc(CN(C)C(=O)c2cc(=O)c3ccccc3o2)cc1	EBI2 antag 78 | EBI2 conf 60 | EBI2 agonist inactive | bGal cs inactive
CC(C)=CCC[C@H](C)C[C@@H]1Cc2[nH][nH]c(=O)c2[C@H](c2ccc(F)cc2)O1	none (no result: SENP8 block-2, AHR activator, SENP7 inh, SENP6 block)
O=c1[nH]c(CN2CCN(S(=O)(=O)c3ccccc3C(F)(F)F)CC2)nc2sc3c(c12)CCCC3	EBI2 antag 59 | EBI2 conf inactive | EBI2 agonist inactive | bGal cs inactive
Cc1ccc(Cn2cc(CN3CC(N4CCN(CCO)CC4)CS3(=O)=O)nn2)cc1 (stereo unspecified)	none (no result: SENP8 block-2, AHR activator, SENP7 inh, SENP6 block)
COc1ccccc1N(C)S(=O)(=O)c1ccc(C(=O)NCCCN2CCCC2=O)cc1	none (no result: SENP8 block-2, AHR activator, SENP7 inh, SENP6 block)
O=C(Nc1nnc(SCc2ccc(F)cc2)s1)c1cccnc1Cl	none
COc1ccc([C@H]2CC(=O)C=C(c3ccc(Cl)c(Cl)c3)C2)cc1	EBI2 antag 80 | EBI2 conf 57 | EBI2 agonist inactive | bGal cs inactive
COc1ccc(CNC(=O)C2CCN(S(=O)(=O)c3ccc(Br)s3)CC2)cc1	EBI2 antag 68 | EBI2 conf inactive | EBI2 agonist inactive | bGal cs inactive
CC(=O)c1ccc(OCCCC(=O)N2CCN(S(=O)(=O)c3cccs3)CC2)cc1	EBI2 antag 49 | EBI2 conf inactive | EBI2 agonist inactive | bGal cs inactive
CCCCC(CC)CNC(=O)c1[nH]c(C)c(C(C)=O)c1C (stereo unspecified)	none
O=C(NCc1ccco1)c1ccc(N2CCCCC2)c([N+](=O)[O-])c1	none
COc1ccc(/C=N/n2cnn(Cc3ccccc3Cl)c2=S)cc1	EBI2 antag 49 | EBI2 conf inactive | EBI2 agonist inactive | bGal cs inactive
COc1ccc2nc(C)cc(SCC(=O)NNC(=O)COc3ccccc3)c2c1	EBI2 antag 48 | EBI2 conf inactive | EBI2 agonist inactive | bGal cs inactive
O=C(/C=C/c1cn(-c2ccccc2)nc1-c1cccnc1)c1ccco1	EBI2 antag 44 | EBI2 conf 65 | EBI2 agonist inactive | bGal cs inactive
Cn1cc([N+](=O)[O-])c(C(=O)N/N=C\c2c[nH]c3ccccc23)n1	none
Cc1ccc(S(=O)(=O)c2nc(NN(C)C)sc2Cl)cc1	none
COc1ccc([C@H]2CC(=O)C=C(c3ccccc3)C2)cc1	EBI2 antag 41.4 | EBI2 conf inactive | EBI2 agonist inactive | bGal cs inactive
Cc1ccc(C2CC(c3ccccc3)=NN2C(=O)CSc2nnc(-c3ccc(Cl)cc3)o2)o1 (stereo unspecified)	EBI2 antag 42.1 | EBI2 conf inactive | EBI2 agonist inactive | bGal cs inactive
O=C1[C@@H]2Cc3c([nH]c4ccccc34)C(c3cccc([N+](=O)[O-])c3)N2C(=O)CN1C1CCN(Cc2ccccc2)CC1 (stereo partly specified)	EBI2 antag 41 | EBI2 conf inactive | EBI2 agonist inactive | bGal cs inactive
O=C1NC(Cc2ccc(O)cc2)c2nc3cc(F)ccc3c(=O)n2-c2cc3ccccc3cc21 (stereo unspecified)	none (no result: SENP8 block-2, AHR activator, SENP7 inh, SENP6 block)
COc1ccccc1N1CCN(C(=O)c2cc3c(C)nc4ccccc4c3o2)CC1	EBI2 antag 73.5 | EBI2 conf 53.2 | EBI2 agonist inactive | bGal cs inactive
